From PubChem BioAssay AID1159580 (chemical genetic matrix, 2015)
Out of some 5,500 compounds screened, about 2,000 (36%) were called active. Inconclusive results (about 18%) are left out. Rule as the data show it: active = normalized growth mostly below about 0.91 (no sharp cut-off); inconclusive = no clear call, values can overlap the other calls; inactive = mostly above about 0.92. This is one part of the list.

Assay: chemical genetic growth profiling, strain panel (AID 1159580);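 also: tested at 20 µM; growth read once vehicle control cultures reached saturation at 30 °C; 1 = growth at the plate median or of vehicle wells; lower values mean less growth of the strain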
Conditions: S. cerevisiae deletion strains, growth OD

Measured: normalized growth

CCn1nc(C)cc1C(=O)Sc1cccc(Br)c1
inactive: locus YAR019C, strain CDC15, stronger effect = lower value 0.917 | locus YBL105C, strain PKC1, stronger effect = lower value 0.934 | locus YBR135W, strain CKS1, stronger effect = lower value 0.91 | locus YBR136W, strain MEC1, stronger effect = lower value 0.942 | locus YBR160W, strain CDC28, stronger effect = lower value 0.924 | locus YDL017W, strain CDC7, stronger effect = lower value 0.935 | locus YDL028C, strain MPS1, stronger effect = lower value 0.924 | locus YDL101C, strain DUN1, stronger effect = lower value 0.951 | locus YDL108W, strain KIN28, stronger effect = lower value 0.93 | locus YDL132W, strain cdc53, stronger effect = lower value 0.922 | locus YDL214C, strain PRR2, stronger effect = lower value 0.706 | locus YDR052C, strain DBF4, stronger effect = lower value 0.971 | locus YDR054C, strain cdc34, stronger effect = lower value 0.885 | locus YDR226W, strain ADK1, stronger effect = lower value 0.925 | locus YER133W, strain GLC7, stronger effect = lower value 0.784 | locus YFL029C, strain CAK1, stronger effect = lower value 0.904 | locus YFR003C, strain YPI1, stronger effect = lower value 0.932 | locus YFR028C, strain CDC14, stronger effect = lower value 0.933 | locus YGR040W, strain KSS1, stronger effect = lower value 0.747 | locus YGR052W, strain FMP48, stronger effect = lower value 0.725 | locus YHR082C, strain KSP1, stronger effect = lower value 0.626 | locus YIL147C, strain SLN1, stronger effect = lower value 0.933 | locus YJL095W, strain BCK1, stronger effect = lower value 0.551 | locus YJL128C, strain PBS2, stronger effect = lower value 0.913 | locus YJR016C, strain ILV3, stronger effect = lower value 0.921 | locus YJR066W, strain TOR1, stronger effect = lower value 0.543 | locus YKL048C, strain ELM1, stronger effect = lower value 0.924 | locus YKL101W, strain HSL1, stronger effect = lower value 0.786 | locus YKL193C, strain SDS22, stronger effect = lower value 0.927 | locus YKL203C, strain TOR2, stronger effect = lower value 0.746 | locus YML070W, strain DAK1, stronger effect = lower value 0.727 | locus YMR001C, strain CDC5, stronger effect = lower value 0.904 | locus YMR205C, strain PFK2 (second series), stronger effect = lower value 0.819 | locus YMR277W, strain FCP1, stronger effect = lower value 0.914 | locus YNL006W, strain LST8, stronger effect = lower value 0.917 | locus YNL161W, strain CBK1, stronger effect = lower value 0.937 | locus YNL183C, strain NPR1, stronger effect = lower value 0.629 | locus YNL207W, strain RIO2, stronger effect = lower value 0.918 | locus YNL222W, strain SSU72, stronger effect = lower value 0.917 | locus YOL078W, strain AVO1, stronger effect = lower value 0.91 | locus YOL136C, strain PFK27, stronger effect = lower value 0.701 | locus YOR119C, strain RIO1, stronger effect = lower value 0.741 | locus YOR329C, strain SCD5, stronger effect = lower value 0.935 | locus YPL204W, strain HRR25, stronger effect = lower value 0.676 | locus YPL209C, strain IPL1, stronger effect = lower value 0.936 | locus YPR025C, strain CCL1, stronger effect = lower value 0.935 | locus YPR106W, strain ISR1, stronger effect = lower value 0.97 | locus YPR111W, strain DBF20, stronger effect = lower value 0.955 | strain NNK1, stronger effect = lower value 0.963 | strain TSCII, stronger effect = lower value 0.908
active: locus YDR477W, strain SNF1, stronger effect = lower value 0.65 | locus YER123W, strain YCK3, stronger effect = lower value 0.592 | locus YFL009W, strain cdc4, stronger effect = lower value 0.883 | locus YFR019W, strain FAB1, stronger effect = lower value 0.737 | locus YGR092W, strain DBF2, stronger effect = lower value 0.332 | locus YHR030C, strain SLT2, stronger effect = lower value 0.613 | locus YHR079C, strain IRE1, stronger effect = lower value 0.476 | locus YHR205W, strain SCH9, stronger effect = lower value 0.527 | locus YJL157C, strain FAR1, stronger effect = lower value 0.638 | locus YJR066W, strain TOR1 (second series), stronger effect = lower value 0.227 | locus YKL067W, strain YNK1, stronger effect = lower value 0.714 | locus YLR113W, strain HOG1, stronger effect = lower value 0.461 | locus YLR133W, strain CKI1, stronger effect = lower value 0.724 | locus YLR403W, strain SFP1, stronger effect = lower value 0.566 | locus YNL020C, strain ARK1, stronger effect = lower value 0.697 | locus YNL307C, strain MCK1 (second series), stronger effect = lower value 0.601 | locus YOR061W, strain CKA2, stronger effect = lower value 0.662 | locus YOR231W, strain MKK1, stronger effect = lower value 0.486 | locus YPL031C, strain PHO85, stronger effect = lower value 0.619 | locus YPL153C, strain RAD53, stronger effect = lower value 0.551 | locus YPL256C, strain CLN2, stronger effect = lower value 0.634
